According to article PMC4336329 (PLoS ONE, 2015):
About 14,000 (4.5%) of roughly 310,000 compounds showed an effect of 50% or more. The effect is printed as a negative number. Shown is part of a subset that was picked to be rich in strong results.

molecular target: human ether-à-go-go-related gene (hERG) potassium channel (human, UniProt Q12809); test: primary screen, population patch clamp on CHO cells stably expressing hERG; higher = less effect of the substance
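Also: peak tail current of the secondary pulse compared with the same well before compound.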

Chain of human ether-à-go-go-related gene (hERG) potassium channel (Q12809 whole entry, looked up): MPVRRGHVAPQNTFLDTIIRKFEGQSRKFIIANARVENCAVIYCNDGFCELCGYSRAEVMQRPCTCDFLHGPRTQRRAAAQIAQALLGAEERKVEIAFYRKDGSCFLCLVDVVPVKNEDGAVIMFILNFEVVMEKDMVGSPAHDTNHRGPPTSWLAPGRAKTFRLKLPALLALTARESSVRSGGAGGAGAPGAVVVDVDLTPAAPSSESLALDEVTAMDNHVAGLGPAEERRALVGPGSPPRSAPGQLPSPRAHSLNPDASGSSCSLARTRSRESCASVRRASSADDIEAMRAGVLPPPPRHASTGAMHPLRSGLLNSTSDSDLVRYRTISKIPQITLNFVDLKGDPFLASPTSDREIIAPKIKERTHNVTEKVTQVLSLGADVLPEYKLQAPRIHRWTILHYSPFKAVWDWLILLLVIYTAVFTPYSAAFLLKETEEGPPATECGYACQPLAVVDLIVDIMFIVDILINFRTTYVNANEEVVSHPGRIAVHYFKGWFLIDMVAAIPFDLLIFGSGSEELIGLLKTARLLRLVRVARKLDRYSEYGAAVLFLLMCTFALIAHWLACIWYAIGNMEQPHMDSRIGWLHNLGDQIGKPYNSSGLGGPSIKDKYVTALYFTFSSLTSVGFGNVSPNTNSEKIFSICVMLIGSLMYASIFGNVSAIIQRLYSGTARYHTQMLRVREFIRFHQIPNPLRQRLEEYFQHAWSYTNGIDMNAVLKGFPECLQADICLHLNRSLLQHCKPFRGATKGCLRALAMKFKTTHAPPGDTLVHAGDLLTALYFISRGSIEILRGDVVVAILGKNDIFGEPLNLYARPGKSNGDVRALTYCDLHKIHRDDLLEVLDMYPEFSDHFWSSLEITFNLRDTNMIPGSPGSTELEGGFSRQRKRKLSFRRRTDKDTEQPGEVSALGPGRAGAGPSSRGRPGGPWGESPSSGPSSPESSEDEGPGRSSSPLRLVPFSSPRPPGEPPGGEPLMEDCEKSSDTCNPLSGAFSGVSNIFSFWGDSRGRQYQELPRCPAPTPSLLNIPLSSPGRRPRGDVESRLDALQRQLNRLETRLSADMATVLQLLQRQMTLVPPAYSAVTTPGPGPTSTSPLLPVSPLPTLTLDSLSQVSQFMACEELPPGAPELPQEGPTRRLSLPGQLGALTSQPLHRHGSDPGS

| SMILES | hERG current change (%, negative = inhibition) at 10uM [%] |
| --- | --- |
| CCN(CCCCCCN)c1ccc2c(=O)[nH][nH]c(=O)c2c1 | 6.75 |
| COc1ccc2nc(NC(=O)c3cc(S(=O)(=O)N4CCOCC4)ccc3C)sc2c1 | 1.72 |
| CC1CCN(S(=O)(=O)c2cc(F)ccc2CN2C(=O)c3cccnc3C2=O)CC1 | -60.4 |
| CCOc1ccc(C(=O)N2CCCN(C(=O)c3ccc(OCC)cc3)CC2)cc1 | -71.8 |
| CCOc1ccc(C(=O)NC(=S)Nc2ccccn2)cc1[N+](=O)[O-] | -2.48 |
| Cc1c(C(=O)N2CCN(C(=O)c3ccco3)CC2)oc2c(Cl)cccc12 | -34.3 |
| CCOC(=O)c1c(NC(=O)CSc2cccc[n+]2[O-])sc(C(=O)Nc2ccccc2)c1C | -30.1 |
| O=C(Nc1ccc2c(c1)OCO2)c1cc(-c2ccccc2Cl)on1 | 15.3 |
| Nc1nonc1-n1nnc(C(=O)N/N=C/c2ccccc2)c1CSc1ccc(Cl)cc1 | -23.6 |
| CCOC(=O)c1sc(NC(=O)CN2CCCC2)c(C(=O)OCC)c1C | -6.37 |
| CCCCn1c(O)c(C=NCCN2CCCCC2)c(=O)[nH]c1=O | -2.31 |
| CC(=O)Nc1ccc(S(=O)(=O)NCC2CCC(C(=O)N3CCCCCC3)CC2)cc1 (centres unmarked) | 5.67 |
| O=C1C2CCCCN2C(=O)N1CCCCN1CCN(c2cccc(Br)c2)CC1 (centres unmarked) | -61.4 |
| O=C(N/C(=C\c1ccc(F)cc1)C(=O)N1CCOCC1)c1ccccc1 | -32 |
| Cc1ccc(NCc2n[nH]c(=S)n2-c2ccccc2)cc1 | 15 |
| Cc1ccc2nc(SCC(=O)c3ccccc3)nc(=O)n2c1 | -10.1 |
| O/N=C/c1ccnc(SCc2ccccc2)n1 | -12.1 |
| O=C(Nc1ccccc1Cl)c1cc(S(=O)(=O)N2CCCCC2)ccc1N1CCOCC1 | -39.7 |
| Cc1cc(NC(=O)CSCC(=O)NCc2cccc(C(F)(F)F)c2)no1 | -18.7 |
| Cn1ccc(C(=O)NC(=S)N2CCSCC2)n1 | 9.2 |
| CC(=O)O.Cc1nc2nc(CSc3nnc(C)s3)cc(=O)n2[nH]1 | 13.9 |
| Cc1cc(Br)ccc1OCCN1CC(C)OC(C)C1.O=C(O)C(=O)O (centres unmarked) | -17.8 |

| SMILES | hERG current change (%, negative = inhibition) at 10uM [%] |
| --- | --- |
| COc1cccc(NS(=O)(=O)c2c(C)n(C)c(=O)n(C)c2=O)c1 | -19.9 |
| COCCN1CCN(C(=O)c2cc(COc3ccc(F)cc3Cl)on2)CC1 | -3.91 |
| O=C(CC1OC(=O)c2ccccc21)Nc1cc(S(=O)(=O)N2CCOCC2)ccc1OCC(F)(F)F (centres unmarked) | -52.2 |
| COc1ccc(N2CCN(C(=O)c3cc(=O)c4cc(C)c(C)cc4o3)CC2)cc1 | 0.819 |
| C=CCn1c(SCC(=O)Nc2ccc(O)cc2)nc2sc(CC)cc2c1=O | -62.5 |
| COc1ccc(N2CCN(CCCNC(=O)c3ccc(CS(=O)(=O)c4ccc(Cl)cc4)o3)CC2)cc1 | -77.1 |
| CCOC(=O)c1c(C)[nH]c(C(=O)OC(C)C(=O)NCc2ccccc2)c1C (centres unmarked) | 17.4 |
| N#Cc1c(N)sc(=S)c2c1CCN(Cc1ccccc1)C2 | -5.46 |
| O=C(C1CC=CCC1)N1CCC(CO)(Cc2ccc(Cl)cc2)CC1 (centres unmarked) | -7.77 |
| CSc1ccc(CN(C)C(=O)C2CCN(C(=O)Nc3ccccc3)CC2)cc1 | -67.4 |
| Cc1ccc(S(=O)(=O)N2CCC(C(=O)Nc3ccc(S(=O)(=O)N4CCCC4)cc3)CC2)cc1 | -10.6 |
| CCOC(=O)C1(CCCc2ccccc2)CCN(Cc2cn(CC)nc2C)CC1 | -74.1 |
| Cl.N=c1n(CCCOc2ccc(F)cc2)c2ccccc2n1CC(N)=O | -41.6 |
| O=C(c1c(F)cccc1F)N1CCC(n2nnc3cc(C(F)(F)F)ccc32)CC1 | -21.4 |
| COc1ccc(C(CCN)c2ccc3c(c2)OCO3)cc1 (centres unmarked) | 1.93 |
| Cc1cccc(C(=O)N2CCCN(C(=O)c3cccc(C)c3)CC2)c1 | -0.26 |
| CCC(=O)c1ccc(N2CCN(C(=O)c3ccccc3)CC2)c(F)c1 | -70.1 |
| Br.N=c1n(CC(=O)c2ccc(Br)s2)c2ccccc2n1Cc1ccccc1 | -61.7 |
| Cc1cc(C(=O)CN2CCN(CC(=O)Nc3cccc(F)c3)CC2)c(C)n1C1CC1 | -56.2 |
| Cc1ccc2oc(=O)c3cnn(CC(=O)N(CCN(C)C)Cc4ccco4)c3c2c1 | -25.7 |
| CCOC(=O)c1cc2c(=O)n3ccccc3nc2n(Cc2ccccc2)c1=N | -74.6 |
| CC(NC(=O)c1ccc(OC2CCN(Cc3ccccn3)CC2)cc1)c1nccs1 (centres unmarked) | -10.3 |

| SMILES | hERG current change (%, negative = inhibition) at 10uM [%] |
| --- | --- |
| O=C(OCC(=O)N1CCCC1)c1ccc(NS(=O)(=O)c2cccs2)cc1O | 17.1 |
| O=C(NC1CCCc2ccccc21)c1cn2ccccc2n1 (centres unmarked) | -25.5 |
| Cc1cc(=O)oc2cc(OS(C)(=O)=O)ccc12 | 4.31 |
| CC(C)NS(=O)(=O)c1ccc(NCCCn2ccnc2)c([N+](=O)[O-])c1 | -1.68 |
| Cc1cccn2c(=O)c(C(=O)NC3CCCCC3)c(O)nc12 | 31.3 |
| O=C(OCc1ccccc1)C1=NNC2C(=O)N(Cc3ccccc3)C(=O)C12 (centres unmarked) | 16.2 |
| COC(=O)c1ccccc1NC(=S)NC(NC(=O)c1ccccc1[N+](=O)[O-])C(Cl)(Cl)Cl (centres unmarked) | -1.4 |
| Cc1ccc(N2CC(C(=O)NCCN3CCOCC3)CC2=O)cc1 (centres unmarked) | 8.92 |
| CCN1CCN(c2cc(C)c3cc(NC(=O)c4ccc(C)c(C)c4)ccc3n2)CC1 | -43.3 |
| COc1cccc(CN(C)CC(=O)Nc2sc3c(c2C#N)CCC3)c1OC | 10.3 |
| CCCCCCOC(=O)C(C#N)c1nc2ccccc2nc1N1CCCCC1 (centres unmarked) | 1.37 |
| O=C(O)c1cccc(Nc2ncnc3ccc(Br)cc23)c1 | -1.55 |
| COCCCNCCOCCOc1ccccc1-c1ccccc1.O=C(O)C(=O)O | -29.4 |
| CCOC(=O)c1ccc(COC(=O)c2cc3ccccc3oc2=O)o1 | -48.6 |
| Cc1ccccc1-c1cc(C(=O)NCc2cccs2)nn1CC1CC(c2cccc([N+](=O)[O-])c2)=NO1 (centres unmarked) | 4.08 |
| CCN1CCN(c2nc3c(C)cccn3c(=O)c2/C=C(\C#N)S(=O)(=O)c2ccc(C)cc2)CC1 | -62.9 |
| N#C/C(=C\C=C\c1ccccc1)c1nc(-c2ccc3c(c2)OCO3)cs1 | -3.96 |
| CC1(C)CC2CC(C)(CN2C(=O)COC(=O)c2cccc(O)c2)C1 (centres unmarked) | 6.76 |
| Cc1cc(Nc2ccc3c(c2)OCCO3)c2ccccc2n1.Cl | -56.1 |
| COc1ccc(S(N)(=O)=O)cc1C(=O)OCCCOC(=O)c1cc(S(N)(=O)=O)ccc1OC | 4.29 |
| Cc1ccc(-c2nc3cnccn3c2Nc2ccc3c(c2)OCCO3)o1 | -23.8 |
| CC(=O)c1ccc(N2CCN(C(=O)CCS(=O)(=O)c3ccc(C)cc3)CC2)cc1 | -41 |

| SMILES | hERG current change (%, negative = inhibition) at 10uM [%] |
| --- | --- |
| CCc1cccc(NC(=O)COc2ccccc2)c1 | -8.01 |
| COc1ccc(NC(=O)CN(C)C(=O)c2ccc(=O)[nH]c2)cc1 | 21.7 |
| O=C(Nc1cccc(Cl)c1N1CCOCC1)c1cc([N+](=O)[O-])ccc1N1CCOCC1 | -21.1 |
| Cc1ccc2[nH]c(=O)c(CN(CCc3ccccc3)Cc3nnnn3CC3CCCO3)cc2c1 (centres unmarked) | -16 |
| Cc1ccc(S(=O)(=O)N2CCCCC2)cc1NC(=O)Cn1ccsc1=N.Cl | -33.7 |
| CNc1nc(-c2ccc3c(c2)CCN3C(=O)CC(C)(C)C)c(C)s1 | 38 |
| COc1ccc(CN2CCC(c3nc4ccc(Cl)cc4[nH]3)CC2)cc1 | -76.3 |
| Cc1c(N(C)C)c(=O)n(-c2ccccc2)n1C | 19.1 |
| CC(NC(=O)c1ccco1)C12CC3CC(CC(C3)C1)C2 (centres unmarked) | -50.1 |
| CC(C)C(=O)Nc1nc2ccc(S(C)(=O)=O)cc2s1 | 5.14 |
| CCOC(=O)C(Cc1ccc(OC)c([N+](=O)[O-])c1)NC(=O)CCC(=O)Nc1ccc(C)cc1 (centres unmarked) | -26.2 |
| Cc1cc(C)c(S(=O)(=O)NC2CCN(Cc3ccccc3)CC2)c(C)c1.Cl | -47.6 |
| CC1CCN(S(=O)(=O)c2ccccc2)CC1 | -3.32 |
| CCCn1c(=N)c(S(=O)(=O)c2ccc(F)cc2)cc2c(=O)n3cccc(C)c3nc21 | -4.16 |
| CCCCN(CCCNC(=O)CN1C(=O)COc2ccccc21)c1ccccc1 | -26 |
| COc1ccc(CNCCC(c2ccc(OC(C)C)cc2)c2ccccc2OC)cc1OC (centres unmarked) | -71.3 |
| COc1ccc(/C=N\NC(=O)c2ccc(=O)[nH]n2)cc1O | 18.4 |
| CCCCNC(=O)CC1N=C2c3ccccc3N=C(SCC(=O)Nc3cccc(OC)c3)N2C1=O (centres unmarked) | -10.6 |
| COC(=O)c1sccc1NC(=O)CC1NCCNC1=O (centres unmarked) | 0.0435 |
| O=S(=O)(Nc1nc2ccccc2nc1N1CCc2ccccc2C1)c1ccc(Cl)cc1 | 7.74 |
